Experimental findings from PubChem BioAssay AID1508642 (National Center for Advancing Translational Sciences (NCATS), 2021) are described below.

Screen size: about 43,000 compounds; about 200 (0.47%) were called active. Where a call stands in place of a potency, no number is given. Not shown: some 12% with an inconclusive outcome. Calls come from the whole dose curve; as a rule, active = well fitted cell-killing curve with a large enough effect; inconclusive = small, poorly fitted or top-dose-only effect, or effect the other way; inactive = flat fitted curve, though single readings scatter. This excerpt belongs to a sample that is enriched for actives.
Potency is the fitted concentration of half-maximal effect.

This assay in a line: Cell viability qHTS assay in S16 Pmp22-F2sN cells. Note: nearly all actives have a fitted effect of over 65% in size. To be noted: S16 Pmp22-F2sN Schwann cells (luciferase reporters placed in the Pmp22 gene) viability, CellTiter-Glo, 24 h; series mostly up to 57.5 µM. From the text: Assay Provider: Jim Inglese Ph.D. National Center for Advancing Translational Science, National Institutes of Health, Rockville, MD CMT is a heterogeneous group of neurological disorders that affect approximately 1 in 2,500 people. In particular, the most common form of CMT, CMT1A is genetically linked to the duplication of the PMP22 gene which leads to Schwann cell overexpression, thus manifesting itself as a typical case of dose-sensitive diseases. To identify small molecule compounds that can mediate the expression of PMP22 we developed a phenotypic assay screening strategy by utilizing genome editing techniques to construct Schwann cell lines containing novel reporter technology to monitor the transcriptional or translational regulation of PMP22. For high sensitivity we use a bioluminescent reporter system embedded in the 3' UTR of the PMP22 gene (S16(c9) Pmp22-F2sN) to identify compounds that inhibit gene expression. […] We can further discriminate the effect of all transcriptionally active molecules on PMP22 translation or stability with an assay that incorporates a short NLuc peptide (HiBiT) at the C-terminus of expressed PMP22 (S16(f8) PMP22-HiBiT) allowing alpha complementation and luminescence detection of membrane-associated PMP22 protein. These assays were screened against the NCATS Sytravon Library Collection. Miniaturization of these assays to 1536-well plate format for quantitative high throughput screening (qHTS) yielded rich data sets immediately from the qHTS assay (S16(c9) Pmp22-F2sN), when compared with data from a cell viability assay (Cell TiterGlo) to identify compounds that decreased the output signals through cellular toxicity to streamline the selection process of actives for subsequent characterization using the HiBiT assay (S16(f8) PMP22-HiBiT).
Cell viability assay in S16 Pmp22-F2sN cells PROTOCOL TABLE (format as described by Inglese J, Shamu CE and Guy RK. 2007) SEQUENCE No. (e.g., 1, 2, 3, etc.); […] (e.g., Cells, Incubation, Reagent, etc.); VALUE and DESCRIPTION. 1. Cells. Add 500-1,000 cells in 4 uL in growth media (DMEM High Glucose, No Phenol Red media + 10% heat-inactivated FBS + 1% Pen/Strep supplemented media) per well into Greiner 1536-well white/solid bottom high base, TC-treated plates. 2. Compounds. Library compounds and controls added at 23nL per well, transferred by Pin Tool. 3. Incubation. Incubate plates at 37C, 5% CO2, 95% RH for 24 h. 4. Reagent. Add 3uL CellTiter-Glo per well of Greiner 1536-well plates. 5. Incubation. Incubate plates at room temperature for 15 min., protect from light. 6. Detector. FLuc luminescence measured using CCD-based camera (Viewlux). NOTES (numbers refer to Sequence numbers above; values are from representative experiments) 6. Luminescence Read: Clear filter; Exposure = 1 sec, Gain = High, Speed = Slow, Binning = 2X REFERENCES: 1. Inglese J, Shamu CE and Guy RK, Reporting data from high throughput screening of small molecule libraries, Nature Chemical Biology, 2007, 3(8): 438-441. doi.org/10.1038/nchembio0807-438 2. Yasgar A, Shinn P, Jadhav A, Auld DS, Michael S, Zheng W, Austin CP, Inglese J and Simeonov A, Compound Management for Quantitative High-Throughput Screening. J. Assoc. Lab. Auto., 2008, 13: 79-89. doi: 10.1016/j.jala.2007.12.004
On the technique in general: In qHTS, concentration-response curves come from the screen itself.
For the compound `CCOc1ccc(OCC)c(NC(=O)CN(c2ccc(C)cc2)S(=O)(=O)c2c(C)n[nH]c2C)c1`, the Potency entry is “inactive”.

Turning to `CCc1c(C)sc(NC(=O)C2c3ccccc3Oc3ccccc32)c1C(=O)OC(C)C`, the Potency result is “inactive”.

As for `Cc1ccc(S(=O)(=O)n2nc(-c3ccc(Cl)cc3)nc2NCc2ccccc2)cc1`, the Potency entry was “inactive”.

For `COc1cc(C(=O)N(Cc2ccc(C(C)C)cc2)C2CCS(=O)(=O)C2)cc(OC)c1OC` (configuration not stated), the Potency result was “inactive”.

Take `Cc1cccc(Cn2c(CN3CCC(C(=O)NCc4ccccc4Cl)CC3)cc3ccccc32)c1`: the Potency entry was “inactive”.

Consider `Cc1cc(C)c2oc(C(=O)Nc3ccc(S(=O)(=O)N4CCCCCC4)cc3)cc(=O)c2c1`, for which the Potency result was “inactive”.

For `CCN1CCN(c2ncc3c(n2)CC(c2ccccc2O)CC3=O)CC1` (configuration not stated), the Potency entry is “inactive”.

Turning to `Cc1ccc2c(=O)c(C(=O)c3ccc(F)cc3)cn(CC(=O)NC3CCCCC3)c2n1`, the Potency entry was “inactive”.

For `O=C(/C=C/c1cn(CC(O)CN2CCc3ccccc32)c2ccccc12)c1ccc(Br)cc1` (configuration not stated), the Potency entry was “inactive”.

In the case of `Cc1cc(C)cc(-n2ccnc2SCC(=O)Nc2nc3ccccc3s2)c1`, the Potency result was “inactive”.

Turning to `O=C(NC1CC(=O)N(c2ccc(F)cc2)C1)C1CCCCC1` (configuration not stated), the Potency result is “inactive”.

For `Cc1ccc(C(=O)Nc2c(C(=O)NC(C)(C)C)oc3ccccc23)cc1`, the Potency result was “inactive”.

Take `CCc1ccccc1NC(=O)Cc1ccc(NC(=O)N2CCCCc3ccccc32)cc1`: the Potency entry is “inactive”.

For the compound `CCCN(CCC)CCNC(=O)c1ccc2c(c1)NC(=O)C(CS(=O)(=O)Cc1cccc(Br)c1)N2` (configuration not stated), the Potency result was “inactive”.

Consider `COc1ccc(CCNC(=O)CCCn2c(=O)c3ccccc3n(Cc3ccc(F)cc3Cl)c2=O)cc1OC`, for which the Potency entry was “inactive”.

Consider `CCOc1ccc(C(=O)c2cn(Cc3ccccc3OC)c3ccc(F)cc3c2=O)cc1`, for which the Potency result is “inactive”.

Take `O=C(NCc1ccc(F)cc1)c1ccc(Cn2c(SCc3ccc(F)cc3)nc3cccnc32)cc1`: the Potency result was “inactive”.

For `CCOc1ccc(C(NC(=O)c2cc(OC)c(OC)c(OC)c2)c2cc(Cl)c3cccnc3c2O)cc1` (configuration not stated), the Potency is 1.78 µM (active).

Take `O=C(NCCc1ccccc1)c1cnc2sc(N3CCCC3)nn2c1=O`: the Potency entry is “inactive”.

With `Cc1cc2nc(-c3ccc(NC(=O)c4cc5ccccc5o4)cc3)oc2cc1C`, the Potency entry is “inactive”.

`Cc1ccc(-c2cc(-c3coc4ccccc4c3=O)c3c(n2)-c2cc(Cl)ccc2OC3)cc1`: the Potency entry was “inactive”.

Consider `CC1CCN(C(=O)Cn2c(=O)n(-c3ccc(Cl)cc3)c(=O)c3c4c(sc32)CCC4)CC1`, for which the Potency entry is “inactive”.

With `O=C(CCC1N=C2c3ccccc3N=C(SCc3ccccc3F)N2C1=O)NCCc1ccccc1` (configuration not stated), the Potency result was “inactive”.

For `CCN(CCCNC(=O)c1cc2cc3cc(OC)ccc3nc2s1)c1ccccc1`, the Potency result was “inactive”.

For the compound `COc1ccc(C(F)(F)F)cc1NC(=O)c1sc2nc(-c3cccs3)ccc2c1N`, the Potency entry is “inactive”.

Turning to `COCCNS(=O)(=O)c1cc(-c2nn3c(C)nnc3c3ccccc23)ccc1C`, the Potency entry was “inactive”.

Regarding `Cc1ccc(Cn2c(=O)n(Cc3nc(-c4ccccc4)no3)c(=O)c3cc4c(cc32)OCO4)cc1`, the Potency entry is “inactive”.

With `COc1ccccc1CNc1ccc(-c2nc(-c3ccccc3C)no2)cc1[N+](=O)[O-]`, the Potency entry was “inactive”.

As for `COc1ccc(CCC(=O)NCc2ccc3c(c2)CCN3C(=O)c2ccc(F)cc2)cc1`, the Potency result is “inactive”.

For `Cc1ccc(-c2nnc(Nc3ccc(OCC(N)=O)cc3)c3ccccc23)cc1S(=O)(=O)NCC1CCCO1` (configuration not stated), the Potency entry is “inactive”.

Consider `CCN(CC)S(=O)(=O)c1ccc2c(c1)nc(CN(C)C(=O)Nc1ccc(Cl)cc1)n2C`, for which the Potency result is “inactive”.

`CCOc1cccc2c1N[C@@H](c1ccc(C(=O)O)cc1)[C@H]1CC=C[C@@H]21`: the Potency result was “inactive”.

Turning to `CSCCC(NS(=O)(=O)c1ccc2c(c1)oc(=O)n2C)C(=O)NCc1ccccc1` (configuration not stated), the Potency entry is “inactive”.

For the compound `COc1cccc(N2CCN(S(=O)(=O)c3cc(Br)cc4c3N(C(=O)C3CC3)CC4)CC2)c1`, the Potency result was “inactive”.

Take `CCc1cccc(NC(=O)CCNS(=O)(=O)c2cccc3nonc23)c1`: the Potency entry was “inactive”.

For `CCc1nnc(SCc2c(F)cccc2Cl)c2cc3sccc3n12`, the Potency entry was “inactive”.

`CCCSc1ncc(Cl)c(C(=O)Nc2sc3c(c2C(=O)NCCOC)CCCC3)n1`: the Potency entry was “inactive”.

Turning to `COc1ccc(S(=O)(=O)c2c(Nc3ccc(C)cc3)sc(C(=O)c3ccc(C)cc3)c2N)cc1`, the Potency entry was “inactive”.

Take `O=C(Nc1ccc(Br)cc1)c1cc2nc(-c3ccccc3)cc(-c3ccccc3)n2n1`: the Potency entry was “inactive”.

Turning to `Cc1ccc2c(=O)c(C(=O)c3ccc(Cl)cc3)cn(CC(=O)NC3CCCCC3)c2n1`, the Potency result was “inactive”.

For the compound `Cc1onc(-c2ccc(F)cc2F)c1C(=O)Nc1cccc(C(F)(F)F)c1`, the Potency result is “inactive”.

With `Cc1c2cnn(-c3ccccc3)c(=O)c2c(C)n1C(C)C(=O)Nc1ccc(Br)cc1F` (configuration not stated), the Potency entry was “inactive”.

Turning to `COc1ccc(-c2onc(C)c2C)cc1S(=O)(=O)NCC1CCN(Cc2cccc(F)c2)CC1`, the Potency entry was “inactive”.

As to `O=C(COc1ccccc1)OCc1cc(=O)n2nc(-c3cccs3)sc2n1`, the Potency result is “inactive”.

As for `CCC(Sc1nc2n[nH]c(C)c2c(=N)n1-c1ccccc1Cl)C(=O)N(CC)CC` (configuration not stated), the Potency entry was “inactive”.

For the compound `CCN(CC)S(=O)(=O)c1ccc2c(c1)N(CC(=O)NCc1ccccc1)C(=O)CS2`, the Potency result was “inactive”.

For `CCOc1ccccc1NC(=O)Cn1c2ncccc2c(=O)n1-c1ccc(C)c(C)c1`, the Potency result is “inactive”.

For `CCc1nc2cccnc2n1-c1ccc(CC(=O)Nc2c(C)cccc2C)cc1`, the Potency result is “inactive”.

`COc1cccc(CNC(=O)Cn2c(=O)c3cccn3c3ccc(F)cc32)c1OC`: the Potency entry was “inactive”.

In the case of `O=C(Nc1nnc(C2CC(=O)N(c3ccc(Cl)cc3)C2)s1)c1ccco1` (configuration not stated), the Potency entry is “inactive”.

Consider `CCCNC(=O)C1CCC(Cn2c(=O)c3sccc3n(Cc3ccccc3F)c2=O)CC1` (configuration not stated), for which the Potency result was “inactive”.

For the compound `CCCCCn1c(CCNC(=O)c2ccc(F)cc2)nc2ccccc21`, the Potency entry is “inactive”.

As for `Cc1ccc(OCC(=O)Nc2ccc(Cl)c(-c3nc4ccccc4[nH]3)c2)cc1C`, the Potency result was “inactive”.

For the compound `CCC(CC)C(=O)N1CCc2cc(OC)c(OC)cc2C1COc1ccc(F)cc1` (configuration not stated), the Potency result is “inactive”.

Turning to `O=C(CSc1n[nH]c(-c2ccccc2)n1)N1CCCCC1`, the Potency entry was “inactive”.

`COc1ccccc1CNC(=O)NCc1noc2ccc(C)cc12`: the Potency entry is “inactive”.

With `CN(C)c1ccc(C(CNS(=O)(=O)c2cc(F)ccc2F)N2CCOCC2)cc1` (configuration not stated), the Potency entry was “inactive”.
